# Laboratory results taken from PubChem BioAssay (NCATS).
# Several values for one entry are separate records, joined by “and”; a condition that tells them apart may be missing. Equal entries are not always repeated. Results filed as inconclusive are left out. A number with no mark means an inactive call. Activity calls are given as the source filed them. Calls come from the whole dose curve; as a rule, active = well fitted inhibition curve with a large enough effect; inconclusive = small, poorly fitted or top-dose-only effect; inactive = flat fitted curve, though single readings scatter.
# Assays:
# CRL-7250 = normal cell line; experiment: Cytotoxic Profiling of Annotated Libraries Using Quantitative High-Throughput Screening (AID 1296008); conditions: Five cell lines viability, CellTiter-Glo ATP luminescence, 48-72 h; max response: stronger effect = lower value; note: potency is the fitted concentration of half-maximal effect; for max response: % is set by controls: 0 for no effect and ±100 for the full control effect
# Outline: (§1)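 Cells exposed to compounds for 48 or 72 hr at 37 degrees Celsius. Viability read as ATP-coupled luminescence with CellTiter-Glo after 10 min at room temperature.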
# HaCat = experiment: as above; conditions: Five cell lines viability, CellTiter-Glo ATP luminescence, 48-72 h; max response: stronger effect = lower value
# Outline: as §1
# NIH3T3 = experiment: as above; conditions: Five cell lines viability, CellTiter-Glo ATP luminescence, 48-72 h; max response: stronger effect = lower value
# Outline: as §1
# KB-3-1 = experiment: as above; conditions: Five cell lines viability, CellTiter-Glo ATP luminescence, 48-72 h; max response: stronger effect = lower value
# Outline: as §1
# HEK293 = experiment: as above; conditions: Five cell lines viability, CellTiter-Glo ATP luminescence, 48-72 h; max response: stronger effect = lower value
# Outline: as §1
# HB3 = experiment: qHTS profiling for inhibitors of Plasmodium falciparum proliferation (AID 504749);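 note: 0% = DMSO vehicle and full inhibition = artemisinin control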; conditions: P. falciparum in erythrocytes, SYBR Green DNA, 72 h; series mostly up to 28.7 µM
# Outline: (§2)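 Readout was DNA-dye fluorescence from lysed cultures, ex 485/em 535 nm. Parasitized red cells had grown 72 h with compound; data scaled between 0.29 uM artemisinin and DMSO wells and corrected using vehicle-only plates.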
# ICS = experiment: as above; conditions: P. falciparum in erythrocytes, SYBR Green DNA, 72 h; series mostly up to 28.7 µM
# Outline: as §2
# JCK = experiment: as above; conditions: P. falciparum in erythrocytes, SYBR Green DNA, 72 h; series mostly up to 28.7 µM
# Outline: as §2
# N140 = experiment: as above; conditions: P. falciparum in erythrocytes, SYBR Green DNA, 72 h; series mostly up to 28.7 µM
# Outline: as §2
# P93_24 = experiment: as above; conditions: P. falciparum in erythrocytes, SYBR Green DNA, 72 h; series mostly up to 28.7 µM
# Outline: as §2
# P94_40 = experiment: as above; conditions: P. falciparum in erythrocytes, SYBR Green DNA, 72 h; series mostly up to 28.7 µM
# Outline: as §2
# PAD = experiment: as above; conditions: P. falciparum in erythrocytes, SYBR Green DNA, 72 h; series mostly up to 28.7 µM
# Outline: as §2
# PC15 = experiment: as above; conditions: P. falciparum in erythrocytes, SYBR Green DNA, 72 h; series mostly up to 28.7 µM
# Outline: as §2
# PC26 = experiment: as above; conditions: P. falciparum in erythrocytes, SYBR Green DNA, 72 h; series mostly up to 28.7 µM
# Outline: as §2
# PC49 = experiment: as above; conditions: P. falciparum in erythrocytes, SYBR Green DNA, 72 h; series mostly up to 28.7 µM
# Outline: as §2
# SC27B = experiment: as above; conditions: P. falciparum in erythrocytes, SYBR Green DNA, 72 h; series mostly up to 28.7 µM
# Outline: as §2
# TAB109 = experiment: as above; conditions: P. falciparum in erythrocytes, SYBR Green DNA, 72 h; series mostly up to 28.7 µM
# Outline: as §2
# TAB113 = experiment: as above; conditions: P. falciparum in erythrocytes, SYBR Green DNA, 72 h; series mostly up to 28.7 µM
# Outline: as §2
# TAB165 = experiment: as above; conditions: P. falciparum in erythrocytes, SYBR Green DNA, 72 h; series mostly up to 28.7 µM
# Outline: as §2
# W2 = experiment: as above; conditions: P. falciparum in erythrocytes, SYBR Green DNA, 72 h; series mostly up to 28.7 µM
# Outline: as §2
# Note: nearly all actives have a fitted effect of over 60% in size.
smiles,measurement,setting,value
COc1ccc(S(=O)(=O)Nc2cc(-c3c(O)ccc4ccccc34)c(O)c3ccccc23)cc1,max response,CRL-7250,-21.5%
same,max response,HaCat,-11.6%
same,outcome,NIH3T3,inactive
CCN(CC)CCCCNc1ncc2c(n1)N(C)C(=O)N(c1c(Cl)c(OC)cc(OC)c1Cl)C2,Potency,CRL-7250,14.8 µM (active)
same,max response,KB-3-1,-30%
Cc1noc(-c2ccc(CSCCC(=O)O)cc2)c1NC(=O)OC(C)c1ccccc1Cl (stereo not drawn),max response,HEK293,-6.98%
same,max response,HaCat,-23.2%
same,outcome,KB-3-1,inactive
O=C1NCCc2[nH]c(-c3ccncc3)cc21,Potency,CRL-7250,7.43 µM (active)
same,Potency,NIH3T3,23.5 µM (active)
C[C@]12CCC(=O)C=C1[C@@H]1CC1[C@H]1[C@H]3[C@@H]4C[C@H]4[C@@]4(CCC(=O)O4)[C@@]3(C)CC[C@H]12 (stereo partly drawn),max response,CRL-7250,3.77%
same,max response,HaCat,-9.69%
same,outcome,NIH3T3,inactive
CC[C@@]1([C@@H]2O[C@@H]([C@H]3O[C@@](O)(CO)[C@H](C)C[C@H]3C)C[C@H]2C)CC[C@H]([C@]2(C)CC[C@]3(C[C@H](O)[C@@H](C)[C@@H]([C@@H](C)[C@@H](OC)[C@H](C)C(=O)O)O3)O2)O1,Potency,HEK293,0.144 µM (active)
Cc1cncc2cccc(S(=O)(=O)N3CCCN(C(=O)CN)C[C@@H]3C)c12,outcome,HEK293,inactive
same,Potency,HaCat,8.33 µM (active)
same,max response,KB-3-1,-18.7% and -19.4%
same,Potency,NIH3T3,26.4 µM (active)
CCN(CC)CCNC(=O)c1c(C)[nH]c(C=C2C(=O)Nc3ccc(F)cc32)c1C,Potency,CRL-7250,0.34 µM (active)
same,Potency,KB-3-1,2.15 µM (active)
CN1CCc2c(c3ccccc3n2Cc2ccc(C(=O)NO)cc2)C1,max response,CRL-7250,-28.2% and -9.31%
same,Potency,KB-3-1,26.4 µM (active)
CCOC(=O)[C@H](CCc1ccccc1)N[C@@H](C)C(=O)N1[C@@H](C(=O)O)C[C@H]2CCC[C@@H]21,Potency,HEK293,18.7 µM (active)
same,Potency,HaCat,37.2 µM (active)
CN(C)CCN1C(=O)c2cccc3cc(N)cc(c23)C1=O,Potency,CRL-7250,10.5 µM (active)
same,Potency,KB-3-1,16.6 µM (active)
same,Potency,NIH3T3,3.32 µM (active)
Nc1nc2c(c(=O)[nH]1)N(C=O)[C@H](CNc1ccc(C(=O)N[C@@H](CCC(=O)O)C(=O)O)cc1)CN2,Potency,HB3,inactive
same,Potency,ICS,inactive
same,Potency,JCK,inactive
same,Potency,N140,inactive
same,Potency,P93_24,inactive
same,Potency,P94_40,inactive
same,Potency,PAD,inactive
same,Potency,PC15,inactive
same,Potency,PC26,inactive
same,Potency,PC49,inactive
same,Potency,SC27B,inactive
same,Potency,TAB109,inactive
same,Potency,TAB113,inactive
same,Potency,TAB165,inactive
same,Potency,W2,inactive
same,max response,CRL-7250,-8.32%
same,outcome,HaCat,inactive
same,max response,KB-3-1,3.69%
same,outcome,NIH3T3,inactive
C[C@H]1COc2c(N3CCN(C)CC3)c(F)cc3c(=O)c(C(=O)O)cn1c23,max response,CRL-7250,-8.35%
same,max response,KB-3-1,6.8%
same,outcome,NIH3T3,inactive
COC[C@H](NC(=O)c1cnc(C)s1)C(=O)N[C@@H](COC)C(=O)N[C@@H](Cc1ccccc1)C(=O)[C@@]1(C)CO1,Potency,HEK293,0.148 µM (active)
same,Potency,HaCat,0.662 µM (active)
same,Potency,KB-3-1,0.469 µM (active)
same,Potency,NIH3T3,0.833 µM (active)
CCCCCCCCc1ccc(CCC(N)(CO)CO)cc1,Potency,HEK293,26.4 µM (active)
same,Potency,HaCat,18.7 µM (active)
CC(C(C)N1CC(=O)NC(=O)C1)N1CC(=O)NC(=O)C1 (stereo not drawn),outcome,CRL-7250,inactive
same,max response,KB-3-1,-3.89%
O=C1NC(=O)C(=Cc2ccc3nccc(-c4ccncc4)c3c2)S1,Potency,CRL-7250,0.0526 µM (active)
same,Potency,KB-3-1,0.148 µM (active)
same,Potency,NIH3T3,0.209 µM (active)
COc1ccc2c(c1OC)C(=O)OC2[C@H]1c2c(cc3c(c2OC)OCO3)CCN1C (stereo partly drawn),Potency,HB3,inactive
same,Potency,ICS,inactive
same,Potency,JCK,inactive
same,Potency,N140,inactive
same,Potency,P93_24,inactive
same,Potency,P94_40,inactive
same,Potency,PAD,inactive
same,Potency,PC15,inactive
same,Potency,PC26,inactive
same,Potency,PC49,inactive
same,Potency,SC27B,inactive
same,Potency,TAB109,inactive
same,Potency,TAB113,inactive
same,Potency,TAB165,inactive
same,Potency,W2,inactive
same,Potency,CRL-7250,0.833 µM (active)
same,Potency,HaCat,10.5 µM (active)
same,Potency,KB-3-1,0.118 µM (active)
same,Potency,NIH3T3,1.05 µM (active)
Cc1nc(NC(=O)N2CCC[C@@H]2C(N)=O)sc1-c1ccnc(C(C)(C)C(F)(F)F)c1,Potency,HEK293,14.8 µM (active)
same,Potency,HaCat,3.32 µM (active)
same,Potency,KB-3-1,8.33 µM (active)
same,Potency,NIH3T3,16.6 µM (active)
c1ccc(CNc2nc(NCc3ccccc3)c3ccccc3n2)cc1,max response,CRL-7250,-7.33%
same,Potency,KB-3-1,26.4 µM (active)
N#CC(=Cc1ccc(O)c(O)c1)C(=O)NCc1ccccc1,max response,HEK293,-6.05%
same,max response,HaCat,-2.31%
same,outcome,KB-3-1,inactive
COc1cc(C)c(Sc2cnc(NC(=O)c3ccc(CNC(C)C(C)(C)C)cc3)s2)cc1C(=O)N1CCN(C(C)=O)CC1 (stereo not drawn),Potency,HEK293,14.8 µM (active)
same,Potency,HaCat,26.4 µM (active)
same,Potency,KB-3-1,11.8 µM (active)
CC(C)NC[C@@H](C(=O)N1CCN(c2ncnc3c2[C@H](C)C[C@H]3O)CC1)c1ccc(Cl)cc1,Potency,HEK293,0.209 µM (active)
same,Potency,HaCat,4.18 µM (active)
